# HCV inh – qHTS Assay for Inhibitors of Hepatitis C Virus (HCV); Huh7.5.1 HCVcc-Cre infection, luciferase reporter, 44 h; 340,000 tested, 3.4% active; Potency, µM (top dose mostly 41.8 µM), for the others: at the highest dose activity change, negative = inhibition, most hits filed as inhibitors; note: potency is the fitted concentration of half-maximal effect; % is set by controls: 0 for no effect and ±100 for the full control effect
#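 Compounds are dispensed onto cells plated 4 h earlier at 1,000 per well, with HCVcc-Cre virus (about 0.5 moi) added next. Following 44 h of culture, luminescent signal is measured for 15 sec after 15 min with substrate at room temperature.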
# Sm TGR block – qHTS Assay for the Inhibitors of Schistosoma Mansoni Peroxiredoxins | Schistosoma mansoni thioredoxin glutathione reductase (TGR), Q962Y6 | purified TGR, DTNB reduction, TNB absorbance 405 nm | Potency, µM (series often up to 114 µM), for the others: at the highest dose activity change, negative = inhibition, usual class: inhibitors | 360,000 tested, 3% active | AID 485364, 2010; note: potency is the fitted concentration of half-maximal effect; % is set by controls: 0 for no effect and ±100 for the full control effect; nearly all actives have a fitted effect of over 60% in size
#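 Kinetic colorimetric format: TGR-catalysed, NADPH-driven DTNB reduction monitored via TNB absorbance. Enzyme dispensed at 20 nM; compound exposure 15 min at room temperature before reaction start.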
# Pf growth 48h – Primary qHTS for delayed death inhibitors of the malarial parasite plastid, 48 hour incubation; P. falciparum luciferase growth in erythrocytes, 48 h; Potency, µM (top dose mostly 28.7 µM), for the others: top-dose activity change, negative = inhibition, usual class: inhibitors; 310,000 tested, 5.9% active; note: potency is the fitted concentration of half-maximal effect; % is set by controls: 0 for no effect and ±100 for the full control effect
#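 Luciferase-expressing parasites in RBCs, 2% Hct / 0.1% parasitemia final; RPMI 1640 + 0.5% Albumax; 37 C, 5% CO2, one generation; luminescence read-out, lower signal = inhibition.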
# SARS PLP yeast – qHTS of Yeast-based Assay for SARS-CoV PLP; S. cerevisiae expressing SARS-CoV PLpro, growth rescue; Potency, µM (top dose mostly 32.9 µM), without a hit: top-dose activity, positive = growth rescue, most hits filed as activators; 330,000 tested, 0.19% active; AID 485353, 2010; calls by dose curve; note: potency is the fitted concentration of half-maximal effect; 0% is about no effect; nearly all actives have a fitted effect of over 55% in size
# HCMV inh – qHTS Assay for inhibitors of the human cytomegalovirus (HCMV); HFF cells, HCMV-luciferase reporter, 72 h; stronger effect = lower value; activity change, negative = inhibition, % at 57.5 µM; 410,000 tested, 4.5% active; in the data active = activity change below about -60%; inconclusive = no clear call, values can overlap the other calls; inactive = above about -39%; note: % is set by controls: 0 for no effect and ±100 for the full control effect
#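 Inhibition of viral replication was scored as loss of reporter luminescence in HFFs infected with HCMV-luciferase (MOI 1 PFU/cell) for 72 h; compounds tested at 2 doses, normalized to buffer and Salinomycin controls.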
# Pf growth 96h – Primary qHTS for delayed death inhibitors of the malarial parasite plastid, 96 hour incubation; P. falciparum luciferase reporter growth, 96 h; Potency, µM (doses to about 28.7 µM), inactives show at the highest dose activity change, negative = inhibition, usual class: inhibitors; AID 504834, 2011; 320,000 tested, 6.9% active; note: potency is the fitted concentration of half-maximal effect; % is set by controls: 0 for no effect and ±100 for the full control effect
#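 Two-generation exposure (96 h) targets delayed-death phenotype. Reporter parasites carrying integrated firefly luciferase, in red cells at 2% hematocrit and 0.05% parasitemia final, kept at 37 C, 5% CO2; luminescence loss indicates inhibition.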
# * marks the source's active call; other numbers are inactive results; i = inactive; ? = inconclusive; / = no result given. The list is not random: actives were taken first. Their share in the collection is about 15%. Unless noted, calls come from the whole dose curve; as a rule, active = well fitted curve in the direction sought with a large enough effect; inconclusive = small, poorly fitted or top-dose-only effect, or another doubt; inactive = no such curve, though single readings can be large; an effect the other way counts as inactive or inconclusive.
SMILES,HCV inh,Sm TGR block,Pf growth 48h,SARS PLP yeast,HCMV inh,Pf growth 96h
COc1ccccc1-c1c(C)nn2c(N3CCC(C)CC3)cc(C)nc12,10µM*,6.6%,?,0.2%,-27.6,?
Cc1ccc(-c2cc(C(=O)Nc3ccc(S(=O)(=O)Nc4ncccn4)cc3)[nH]n2)c(O)c1C,-6.4%,2.3%,?,0.1%,?,9.28µM*
Cc1ccnc(NS(=O)(=O)c2ccc(NC(=O)c3cc(=O)c4ccccc4o3)cc2)n1,20.8%,-3.3%,-2.9%,3.3%,-19.5,?
Cc1ccc(C(=O)NC(=S)Nc2cccc3c(C)cc(C)nc23)cc1,-11.3%,2.0%,?,-2.4%,1.6,11.7µM*
CNS(=O)(=O)c1cc(-c2nnc(N3CCOCC3)c3ccccc23)ccc1C,?,/,/,/,-33.1,/
Cc1ccc2ncc(C(=O)NC(C)c3ccccc3)c(=O)n2c1 (centres undefined),/,8.2%,/,/,1.0,/
COc1cc(NC(=S)NCCC(c2ccccc2)c2ccccc2)cc(OC)c1,22.4µM*,0.0%,13.1µM*,?,?,?
Cc1ccc(/C=C/c2onc(C)c2S(=O)(=O)N2CCC(C(=O)Nc3cc(C)ccc3C)CC2)cc1,/,-5.3%,/,/,14.5,/
C=CCOC(=O)C1=C(C)N=c2s/c(=C3\C(=O)N(CC(=O)O)c4ccccc43)c(=O)n2C1c1ccc(OC)cc1 (centres undefined),18.6%,17.8µM*,0.0%,0.6%,?,32.1%
COc1ccccc1CNC(=O)C1CCN(S(=O)(=O)Cc2ccccc2)CC1,/,3.1%,/,/,-6.8,/
C=CCNc1nc(S(=O)Cc2ccc(C)cc2)nc2c1CCCC2 (centres undefined),4.3%,?,286.2%,0.9%,-98.3*,?
CCOC(=O)c1csc(NC(=O)c2ccc(OCC)cc2)n1,2.51µM*,7.3%,i,-4.0%,-60.8*,467.8%
O=C(CCC(=O)c1ccc(Oc2ccccc2)cc1)Nc1ccc(C(=O)O)cc1,13.3%,0.1%,-34.4%,-3.5%,4.5,?
COc1ccc(NC(=S)NCCC(c2ccccc2)c2ccccc2)c(OC)c1,?,6.6%,?,-1.7%,-60.4*,?
N#CCCN(C(=O)COC(=O)CNS(=O)(=O)c1ccc2ccccc2c1)c1ccccc1,6.2%,-23.9%,6.1%,3.3%,50.7,9.5%
CCC(=O)C1=C(c2cccc([N+](=O)[O-])c2)N(C(=O)CC)n2c(nnc2C2CCCCC2)S1,/,22.1%,/,/,-99.3*,/
COc1ccc(-c2cc(C(F)F)n3ncc(C(=O)NCC4CCCO4)c3n2)cc1 (centres undefined),-19.1%,0.5%,?,-0.5%,-38.4,/
O=C(CCc1c[nH]c2ccccc12)NCC(=O)Nc1ccc(F)c(F)c1F,9.6%,-4.9%,-1.1%,0.3%,25.3,12.6%
CS(=O)(=O)N1CCN(Cc2ccc(C(F)(F)F)cc2)CC1,-2.3%,-23.9%,/,-0.1%,0.8,9.28µM*
COc1ccc(/C=C/C(=O)Nc2ccc(NC(C)=O)cc2)cc1S(=O)(=O)N1CCOCC1,-16.5%,9.1%,?,-0.5%,-17.0,?
CCC(C)Nc1nc2c(c(=O)[nH]c(=O)n2C)n1Cc1ccc(F)cc1 (centres undefined),/,-8.2%,/,/,13.3,/
COc1ccc(C(=O)c2ccc(Cl)c([N+](=O)[O-])c2)cc1,?,?,-5.9%,8.2%,-83.0*,37.9%
CCN(CC)C(=O)COc1coc(CN2CCN(c3ccccc3F)CC2)cc1=O,10.0%,1.6%,-7.0%,-7.3%,-3.9,9.28µM*
CCOc1ccccc1NC(=O)CC1Nc2ccccc2NC1=O (centres undefined),?,?,2.33µM*,22.3%,16.6,3.29µM*
O=C(NCc1ccc(Cl)s1)c1cc(COc2c(F)cccc2F)on1,-1.5%,0.0%,35.7%,-0.6%,-19.3,?
CCOc1ccc(NCCC(O)c2ccc(F)cc2)cc1 (centres undefined),10.7%,-20.7%,-0.8%,1.0%,0.3,10.8%
